Data: the supplement of paper PMC9694430

Assays:
Assay in all cases: thermal shift delta Tm vs DMSO control; higher = stronger stabilization (binding)
Details in all cases: 12.5 µM; protein concentration 2 µM
[1] = system: LOC_OS01G57100-cb003
Procedure, shortened: (§1)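 Thermal shift values come from differential scanning fluorimetry on purified rice kinase domains made in E. coli, with melting temperatures obtained from Boltzmann fits. Samples of 19.5 μl held 2 μM kinase, 100 mM potassium phosphate pH 7.5, 150 mM NaCl, 10% glycerol, 5 × SYPRO Orange and compound in DMSO, and were heated from 25°C to 95°C at 0.05°C/s. Each shift is a triplicate mean relative to the DMSO-only protein sample.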

[2] = system: LOC_OS01G60330-cb001
Procedure, shortened: as §1

[3] = system: LOC_OS01G60700-cb002
Procedure, shortened: as §1

[4] = system: LOC_OS01G63280-cb003
Procedure, shortened: as §1

[5] = system: LOC_OS01G67340-cb003
Procedure, shortened: as §1

[6] = system: LOC_OS01G70970-cb002
Procedure, shortened: as §1

[7] = system: LOC_OS02G07810-cb001
Procedure, shortened: as §1

[8] = system: LOC_OS02G08530-cb003
Procedure, shortened: as §1

[9] = system: LOC_OS02G14120-cb001
Procedure, shortened: as §1

[10] = system: LOC_OS02G17970-cb001
Procedure, shortened: as §1

[11] = system: LOC_OS02G45750-cb003
Procedure, shortened: as §1

[12] = system: LOC_OS02G54510-cb004
Procedure, shortened: as §1

[13] = system: LOC_OS03G04050-cb001
Procedure, shortened: as §1

[14] = system: LOC_OS03G12390-cb001
Procedure, shortened: as §1

[15] = system: LOC_OS03G27990-cb004
Procedure, shortened: as §1

[16] = system: LOC_OS03G50450-cb001
Procedure, shortened: as §1

[17] = system: LOC_OS03G50810-cb003
Procedure, shortened: as §1

[18] = system: LOC_OS04G35114-cb001
Procedure, shortened: as §1

[19] = system: T1, LOC_OS04G38480-cb003
T1 sequence (whole entry): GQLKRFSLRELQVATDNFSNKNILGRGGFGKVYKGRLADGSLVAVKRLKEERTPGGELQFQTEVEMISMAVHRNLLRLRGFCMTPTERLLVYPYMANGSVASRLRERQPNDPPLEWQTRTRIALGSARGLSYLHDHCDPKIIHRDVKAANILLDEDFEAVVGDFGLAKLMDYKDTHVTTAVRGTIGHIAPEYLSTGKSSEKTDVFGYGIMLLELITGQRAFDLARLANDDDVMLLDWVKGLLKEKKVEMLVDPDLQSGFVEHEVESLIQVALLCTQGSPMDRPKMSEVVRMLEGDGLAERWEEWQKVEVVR
Procedure, shortened: as §1

[20] = system: T2, LOC_OS04G41100-cb001
T2 sequence (whole entry): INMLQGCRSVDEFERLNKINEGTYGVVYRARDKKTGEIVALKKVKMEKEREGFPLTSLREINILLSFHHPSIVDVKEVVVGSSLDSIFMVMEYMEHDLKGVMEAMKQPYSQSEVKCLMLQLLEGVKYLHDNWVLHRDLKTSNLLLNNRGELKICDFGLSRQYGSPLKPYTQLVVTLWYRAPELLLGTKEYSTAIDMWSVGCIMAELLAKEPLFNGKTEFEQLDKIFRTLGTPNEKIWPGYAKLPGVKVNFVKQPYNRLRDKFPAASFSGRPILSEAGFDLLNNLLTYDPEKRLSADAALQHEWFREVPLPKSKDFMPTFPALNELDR
Procedure, shortened: as §1
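Further: purified Escherichia coli-expressed rice kinase domain construct.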

Row | Structure (SMILES) | thermal shift delta Tm [1] [°C] | thermal shift delta Tm [2] [°C] | thermal shift delta Tm [3] [°C] | thermal shift delta Tm [4] [°C] | thermal shift delta Tm [5] [°C] | thermal shift delta Tm [6] [°C] | thermal shift delta Tm [7] [°C] | thermal shift delta Tm [8] [°C] | thermal shift delta Tm [9] [°C] | thermal shift delta Tm [10] [°C] | thermal shift delta Tm [11] [°C] | thermal shift delta Tm [12] [°C] | thermal shift delta Tm [13] [°C] | thermal shift delta Tm [14] [°C] | thermal shift delta Tm [15] [°C] | thermal shift delta Tm [16] [°C] | thermal shift delta Tm [17] [°C] | thermal shift delta Tm [18] [°C] | thermal shift delta Tm [19] [°C] | thermal shift delta Tm [20] [°C]
1 | O=C(Cc1ccc(-c2ccc(OCCN3CCOCC3)cc2)cn1)NCc1ccccc1 | 1.17 | 0.12 | 1.18 | 0.26 | 0.62 | 0.16 | 0.92 | 0.7 | 0.08 | 1.17 | 0.29 | 0.08 | 0.31 | 0.07 | 0.38 | 0.47 | 0.43 | 0.43 | 0.12 | 0.27
2 | Cn1c(Nc2ccc(C(F)(F)F)cc2)nc2cc(Oc3ccnc(-c4ncc(C(F)(F)F)[nH]4)c3)ccc21 | 4.82 | 16.6 | 0.58 | 24.5 | 1.4 | 1.63 | 3.92 | 0.26 | 0.77 | 2.38 | 2.26 | 2.15 | 0.84 | 2.43 | 0.45 | 1.16 | 1.92 | 1.17 | 4.08 | 1.82
3 | O=C(Nc1cc(C(F)(F)F)cc(C(F)(F)F)c1)c1cc(Cl)ccc1O | 1.44 | 1.34 | 2.1 | 1.28 | 0.01 | 0.57 | 2.75 | 1.42 | 0.39 | 2.43 | 0.1 | -0.16 | 0.55 | 1.46 | 0.24 | 0.5 | 0.7 | 0.29 | 0.16 | 0.52
4 | CC(C)NC(=O)C1CCC(n2c(NC(=O)c3ccc(F)cc3)nc3ccc(CN4CCC(C(C)(C)O)CC4)cc32)CC1 (stereo not given) [Belizatinib (TSR-011)] | 0.68 | 1.95 | 0.11 | 0.25 | 2.85 | 6.79 | -0.66 | 5.19 | 4.13 | -0.03 | 1.72 | 1.61 | 0.67 | 6.22 | 1.09 | 0.85 | 3.76 | 6.28 | 1.98 | 0.49
5 | C[C@H]1CNC(=O)c2cnn3ccc(nc23)N[C@H](C)c2cc(F)ccc2O1 | 0.38 | -0.02 | -0.09 | 2 | 1.17 | 0.74 | -0.67 | 2.82 | 10.7 | -0.27 | 3.54 | 6.11 | 0.53 | 0.55 | 0.55 | 0.87 | 2.52 | 2.45 | 3.37 | 0.09
6 | CCC(=O)Nc1cccc(Oc2nc(Nc3ccc(N4CCN(C)CC4)cc3OC)ncc2Cl)c1 | 0.87 | 1.08 | 1.14 | 0.16 | 0.44 | 0.22 | 0.45 | 1.46 | 0.22 | 0.04 | 1.13 | -0.03 | 0.41 | 2.35 | 0.56 | 0.69 | 1.06 | 0.8 | 1.83 | 0.39
7 | N#Cc1cnc(Nc2cc(NC[C@H]3CNCCO3)c(C(F)(F)F)cn2)cn1 | 0.46 | 1.05 | 1.23 | 0.31 | 0.67 | 1.58 | 0.2 | 0.87 | 2.96 | 0.44 | 3.09 | 0.4 | 0.6 | 0.36 | 0.89 | 0.52 | 1.11 | 1.35 | 1.02 | 0.96
8 | C=CC(=O)N1CCC[C@@H](n2nc(-c3ccc(Oc4ccccc4)cc3)c3c(N)ncnc32)C1 | 1.42 | 1.09 | 0.54 | 3.76 | -0.23 | 1.12 | 0.96 | 1.16 | 0.34 | 0.6 | 1.46 | 1.25 | 0.88 | 0.1 | 0.51 | 1.39 | 1.07 | 3.03 | 1.2 | 0.37
9 | CCc1cncnc1N1CCN(Cc2nc3ccc(C(F)(F)F)cc3[nH]2)CC1 | 1.5 | 0.04 | 0.72 | 0.19 | -0.58 | 0.14 | 0.73 | 0.49 | -0.72 | 0.34 | 0.59 | 0.3 | 0.39 | -0.06 | 0.33 | 0.04 | 0.36 | 0.25 | 0.52 | 0.52
10 | CC(C)c1cnn2c(NCc3ccccc3-n3cccn3)nc(OC3CCCNC3)nc12 (stereo not given) | 0.42 | 1.35 | 1.26 | 0.47 | 0.65 | 0.27 | 0.85 | 0.74 | -0.11 | 2.44 | 0.32 | -0.14 | 0.32 | 0.22 | 0.11 | 0.09 | 0.5 | 0.48 | 1.13 | 0.57
11 | COc1cc2nccc(Oc3ccc(NC(=O)c4cn(C(C)C)c(=O)n(-c5ccc(F)cc5)c4=O)cc3F)c2cc1OC | 0.85 | 0.41 | 0.47 | -0.09 | 0.68 | 0.8 | -0.36 | 0.66 | 8.24 | 1.66 | 1.35 | 0.3 | 0.61 | 0.23 | 0.52 | 0.71 | 1.15 | 0.49 | 3.7 | 0.44
12 | CCOc1cc2ncc(C#N)c(Nc3ccc(OCc4ccccn4)c(Cl)c3)c2cc1NC(=O)/C=C/CN(C)C [Neratinib (HKI-272)] | 1.51 | 0.66 | 1.67 | 1.02 | 1.41 | 0.3 | 0.52 | 1 | 1.97 | 1.71 | 4.68 | 0.16 | 0.41 | 0.55 | 1.01 | 0.39 | 1.2 | 5.53 | 1.27 | 0.15
